Results taken from PubChem BioAssay AID1159580 (chemical genetic matrix, 2015).
Several values for one entry are separate records, joined by “and”; a condition that tells them apart may be missing. Identical values can stand only once. In all, about 5,500 compounds went through this assay and about 2,000 (36%) were called active. About 18% were inconclusive and are not listed. Rule as the data show it: active = normalized growth mostly below about 0.91 (no sharp cut-off); inconclusive = no clear call, values can overlap the other calls; inactive = mostly above about 0.92. Some of the results follow.

Test: chemical genetic growth profiling, strain panel (AID 1159580);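 also: tested at 20 µM; growth read once vehicle control cultures reached saturation at 30 °C; 1 = growth at the plate median or of vehicle wells; lower values mean less growth of the strain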
Settings: S. cerevisiae deletion strains, growth OD

Measured: normalized growth

CNCCCN1c2ccccc2CCc2ccccc21
inactive: locus YAL013W, strain DEP1, stronger effect = lower value 0.993 | locus YAL021C, strain ccr4, stronger effect = lower value 1 | locus YAL026C, strain drs2, stronger effect = lower value 0.985 | locus YAL030W, strain snc1, stronger effect = lower value 1.03 | locus YAL040C, strain CLN3, stronger effect = lower value 1 | locus YBL061C, strain skt5, stronger effect = lower value 1.02 | locus YBR009C, strain hhf1, stronger effect = lower value 0.972 | locus YBR021W, strain FUR4, stronger effect = lower value 1 | locus YBR023C, strain chs3, stronger effect = lower value 1.02 | locus YBR171W, strain sec66, stronger effect = lower value 1.03 | locus YBR229C, strain ROT2, stronger effect = lower value 1.01 | locus YBR231C, strain swc5, stronger effect = lower value 1.02 | locus YBR279W, strain paf1, stronger effect = lower value 0.996 | locus YCL011C, strain gbp2, stronger effect = lower value 0.994 | locus YCL016C, strain dcc1, stronger effect = lower value 0.988 | locus YCL029C, strain bik1, stronger effect = lower value 1 | locus YCL061C, strain MRC1 (second series), stronger effect = lower value 0.994 | locus YCL061C, strain MRC1, stronger effect = lower value 1.04 | locus YCL069W, strain vba3, stronger effect = lower value 1.02 | locus YCR088W, strain abp1, stronger effect = lower value 1.02 | locus YDL005C, strain med2, stronger effect = lower value 1.03 | locus YDL035C, strain GPR1, stronger effect = lower value 1.02 | locus YDL040C, strain nat1, stronger effect = lower value 1.02 | locus YDL074C, strain BRE1, stronger effect = lower value 1 | locus YDL101C, strain DUN1, stronger effect = lower value 1 | locus YDL134C, strain PPH21, stronger effect = lower value 1.02 | locus YDL185W, strain tfp1, stronger effect = lower value 1 | locus YDL192W, strain arf1, stronger effect = lower value 0.997 | locus YDR001C, strain nth1, stronger effect = lower value 1.02 | locus YDR069C, strain doa4, stronger effect = lower value 1.05 | locus YDR101C, strain arx1, stronger effect = lower value 1.01 | locus YDR137W, strain rgp1, stronger effect = lower value 1.1 | locus YDR150W, strain NUM1, stronger effect = lower value 1.01 | locus YDR159W, strain sac3, stronger effect = lower value 0.987 | locus YDR162C, strain NBP2, stronger effect = lower value 1.02 | locus YDR195W, strain ref2 1.07 | locus YDR297W, strain sur2, stronger effect = lower value 1.03 | locus YDR318W, strain mcm21, stronger effect = lower value 0.993 | locus YDR334W, strain swr1, stronger effect = lower value 1.01 | locus YDR335W, strain msn5, stronger effect = lower value 1.02 | locus YDR363W, strain ESC2, stronger effect = lower value 0.997 | locus YDR388W, stronger effect = lower value 0.992 | locus YDR392W, strain spt3, stronger effect = lower value 0.91 | locus YDR502C, strain sam2, stronger effect = lower value 1.01 | locus YEL003W, strain gim4, stronger effect = lower value 1.02 | locus YEL037C, strain rad23, stronger effect = lower value 1.01 | locus YEL061C, strain CIN8 (second series), stronger effect = lower value 1.01 | locus YEL061C, strain CIN8, stronger effect = lower value 1.01 | locus YER002W, strain NOP16, stronger effect = lower value 0.983 | locus YER015W, strain faa2, stronger effect = lower value 1.01 | locus YER016W, strain bim1, stronger effect = lower value 0.991 | locus YER110C, stronger effect = lower value 0.999 | locus YER111C, strain swi4, stronger effect = lower value 1.01 | locus YER155C, strain BEM2 (second series), stronger effect = lower value 1.05 | locus YER155C, strain BEM2, stronger effect = lower value 1.01 | locus YER167W, strain BCK2, stronger effect = lower value 1.01 | locus YFR010W, strain ubp6, stronger effect = lower value 1.01 | locus YGL078C, strain dbp3, stronger effect = lower value 0.994 | locus YGL086W, strain mad1, stronger effect = lower value 0.991 | locus YGL167C, strain pmr1, stronger effect = lower value 1.02 | locus YGL173C, strain kem1, stronger effect = lower value 1.02 | locus YGL227W, strain vid30, stronger effect = lower value 1.01 | locus YGL240W, strain doc1, stronger effect = lower value 1.06 | locus YGL248W, strain PDE1, stronger effect = lower value 0.992 | locus YGL253W, strain hxk2, stronger effect = lower value 0.996 | locus YGR135W, strain pre9, stronger effect = lower value 0.986 | locus YGR252W, strain gcn5, stronger effect = lower value 0.94 | locus YHR013C, strain ard1, stronger effect = lower value 0.984 | locus YHR027C, strain rpn1, stronger effect = lower value 0.999 | locus YHR030C, strain SLT2, stronger effect = lower value 1.01 and 1.02 | locus YHR079C, strain IRE1 (second series), stronger effect = lower value 1 | locus YHR079C, strain IRE1, stronger effect = lower value 1.01 | locus YHR094C, strain hxt1, stronger effect = lower value 0.995 | locus YHR129C, strain ARP1, stronger effect = lower value 1.01 | locus YHR142W, strain chs7, stronger effect = lower value 0.993 | locus YHR200W, strain rpn10, stronger effect = lower value 1.01 | locus YIL066C, strain RNR3, stronger effect = lower value 1.01 | locus YIL073C, strain SPO22, stronger effect = lower value 0.964 | locus YIL125W, strain kgd1, stronger effect = lower value 1 | locus YIR030C, strain dcg1, stronger effect = lower value 0.999 | locus YJL092W, strain hpr5, stronger effect = lower value 1.01 | locus YJL095W, strain BCK1 (second series), stronger effect = lower value 1.01 | locus YJL095W, strain BCK1, stronger effect = lower value 0.979 and 1.02 | locus YJL115W, strain asf1, stronger effect = lower value 0.999 | locus YJL129C, strain trk1, stronger effect = lower value 1.04 | locus YJL134W, strain LCB3, stronger effect = lower value 1 | locus YJL154C, strain vps35, stronger effect = lower value 1.01 | locus YJL164C, strain tpk1, stronger effect = lower value 0.984 | locus YJL166W, strain qcr8, stronger effect = lower value 1.06 | locus YJL168C, strain set2, stronger effect = lower value 1 | locus YJL187C, strain SWE1 (second series), stronger effect = lower value 0.998 | locus YJR043C, strain POL32, stronger effect = lower value 1.01 | locus YJR066W, strain TOR1, stronger effect = lower value 0.98 | locus YJR075W, strain HOC1, stronger effect = lower value 0.968
